Reference: PubChem BioAssay (EPA / NIEHS)
Active and inactive are the calls of the source. How the source made its calls: active means hit-call score of the fitted dose curve at least 0.9, where 1 is the maximum; inactive means score below 0.9.

Tests used:
Conditions in all cases: mRNA level, 48 h; actives raise or lower the signal
CYP3A5 (gene 1577) = assay: LTEA_HepaRG_CYP3A5: Life Technologies and Expression Analysis (LTEA) Assay for CYP3A5 using HepaRG (AID 2283493)
How it was run: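 Differentiated HepaRG cells in serum-free induction medium were dosed 48 h with test chemicals (8-point half-log series, top 100 uM, 0.5% DMSO, duplicate). CYP3A5 mRNA measured by qRT-PCR, normalized to ACTB, GAPDH, POLR2A; bidirectional fit versus DMSO.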

[1] = read-out: Fatty Acid-Binding Protein 1 (FABP1), FABP1 (gene 2168); assay: LTEA_HepaRG_FABP1: Life Technologies and Expression Analysis (LTEA) Assay for Fatty Acid-Binding Protein 1 (FABP1) using HepaRG (AID 2283494)
How it was run: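 Differentiated human HepaRG cells were exposed in duplicate for 48 h in serum-free induction medium to 8-point half-log concentration series topping at 100 uM in 0.5% DMSO. FABP1 mRNA measured by TaqMan qRT-PCR, normalized to ACTB/GAPDH/POLR2A; bidirectional fit versus DMSO.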

[2] = read-out: Cytochrome P450 4A22 (Homo sapiens) (UniProt Q5TCH4); assay: LTEA_HepaRG_CYP4A22: Life Technologies and Expression Analysis (LTEA) Assay for Cytochrome P450 4A22 (CYP4A22) using HepaRG (AID 2283495)
How it was run: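 qRT-PCR of CYP4A22 mRNA (Fluidigm TaqMan, normalized to three housekeeping genes) after 48 h chemical exposure of HepaRG cells; 8-point half-log series, top 100 uM, 0.5% DMSO vehicle. Bidirectional curve fitting vs DMSO baseline.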

[3] = read-out: Cytochrome P450 7A1 (Homo sapiens) (UniProt P22680); assay: LTEA_HepaRG_CYP7A1: Life Technologies and Expression Analysis (LTEA) Assay for Cytochrome P450 7A1 (CYP7A1) using HepaRG (AID 2283496)
How it was run: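 Gene expression endpoint in human HepaRG liver cells treated for 48 h with test chemicals (up to 100 uM, 0.5% DMSO). Values come from bidirectional concentration-response fitting versus DMSO.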

[4] = read-out: Glutathione S-Transferase (GSTA2), GSTA2 (gene 2939); assay: LTEA_HepaRG_GSTA2: Life Technologies and Expression Analysis (LTEA) Assay for Glutathione S-Transferase (GSTA2) using HepaRG (AID 2283497)
How it was run: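 Human HepaRG cells, plated 48 h, then exposed in serum-free induction medium for 48 h to eight half-log concentrations up to 100 uM in 0.5% DMSO, duplicate. GSTA2 mRNA by qRT-PCR, normalized to ACTB/GAPDH/POLR2A; bidirectional fit versus DMSO.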

[5] = read-out: Glutamate-cysteine ligase catalytic (GCLC), GCLC (gene 2729); assay: LTEA_HepaRG_GCLC: Life Technologies and Expression Analysis (LTEA) Assay for Glutamate-cysteine ligase catalytic (GCLC) using HepaRG (AID 2283498)
How it was run: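 Differentiated human HepaRG cells, plated 48 h then switched to serum-free induction medium, were exposed in duplicate for 48 h to 8 half-log concentrations topping at 100 uM in 0.5% DMSO. GCLC mRNA was quantified by qRT-PCR against ACTB, GAPDH and POLR2A.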

[6] = read-out: growth arrest and DNA damage 45 (GADD45G), GADD45G (gene 10912); assay: LTEA_HepaRG_GADD45G: Life Technologies and Expression Analysis (LTEA) Assay for growth arrest and DNA damage 45 (GADD45G) using HepaRG (AID 2283499)
How it was run: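 Differentiated human HepaRG cells in serum-free induction medium were exposed for 48 h to 8 half-log concentrations up to 100 uM in 0.5% DMSO, in duplicate. GADD45G mRNA was measured by TaqMan qRT-PCR, normalised to ACTB, GAPDH and POLR2A, and fitted bidirectionally against DMSO.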

[7] = read-out: Glutamate-cysteine ligase regulatory (GCLM), GCLM (gene 2730); assay: LTEA_HepaRG_GCLM: Life Technologies and Expression Analysis (LTEA) Assay for Glutamate-cysteine ligase regulatory (GCLM) using HepaRG (AID 2283500)
How it was run: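 Differentiated human HepaRG cells exposed 48 h in serum-free induction medium to 8-point half-log concentrations (top 100 uM, 0.5% DMSO), in duplicate. GCLM mRNA quantified by qRT-PCR, normalized to ACTB, GAPDH, POLR2A; bidirectional fitting versus DMSO.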

[8] = read-out: Glutathione S-transferase M3 (GSTM3), GSTM3 (gene 2947); assay: LTEA_HepaRG_GSTM3: Life Technologies and Expression Analysis (LTEA) Assay for Glutathione S-transferase M3 (GSTM3) using HepaRG (AID 2283501)
How it was run: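 Differentiated HepaRG cells in serum-free induction medium were exposed in duplicate for 48 h to 8 half-log concentrations up to 100 uM in 0.5% DMSO. GSTM3 mRNA was measured by TaqMan qRT-PCR, normalized to ACTB/GAPDH/POLR2A, and fitted bidirectionally versus DMSO.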

[9] = read-out: Heat shock 70 kDa protein 1 (HSPA1A), gene 3303; assay: LTEA_HepaRG_HSPA1A: Life Technologies and Expression Analysis (LTEA) Assay for Heat shock 70 kDa protein 1 (HSPA1A) using HepaRG (AID 2283502)
How it was run: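 Differentiated human HepaRG cells in serum-free induction medium were exposed in duplicate for 48 h to eight concentrations (top 100 uM, half-log steps, 0.5% DMSO). HSPA1A mRNA was quantified by qRT-PCR, normalized to ACTB, GAPDH and POLR2A, and fitted bidirectionally against DMSO.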

[10] = read-out: Hypoxia-inducible factor 1-alpha (Homo sapiens) (UniProt Q16665); assay: LTEA_HepaRG_HIF1A: Life Technologies and Expression Analysis (LTEA) Assay for Hypoxia-inducible factor 1 (HIF1A) Trancription factor using HepaRG (AID 2283503)
How it was run: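 HepaRG, 48 h exposure, 8-pt half-log series from 100 uM, 0.5% DMSO vehicle, duplicates. Readout: HIF1A transcript by qRT-PCR (Fluidigm array), housekeeping-normalised. Bidirectional curve fit vs DMSO baseline.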

[11] = read-out: 3-Hydroxy-3-Methylglutaryl-CoA Synthase 2 (HMGCS2), HMGCS2 (gene 3158); assay: LTEA_HepaRG_HMGCS2: Life Technologies and Expression Analysis (LTEA) Assay for 3-Hydroxy-3-Methylglutaryl-CoA Synthase 2 (HMGCS2) using HepaRG (AID 2283504)
How it was run: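 Differentiated human HepaRG cells were exposed in duplicate for 48 h in serum-free induction medium to eight concentrations (top 100 uM, half-log steps, 0.5% DMSO). HMGCS2 mRNA was quantified by TaqMan qRT-PCR, normalised to ACTB, GAPDH and POLR2A, then fitted bidirectionally against DMSO.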

HGF (gene 3082) = assay: LTEA_HepaRG_HGF: Life Technologies and Expression Analysis (LTEA) Assay for Hepatocyte Growth Facto (HGF) using HepaRG (AID 2283505)
How it was run: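 Differentiated human HepaRG cells in serum-free induction medium were exposed in duplicate for 48 h to eight concentrations (top 100 uM, half-log steps, 0.5% DMSO). HGF mRNA was quantified by qRT-PCR, normalized to ACTB, GAPDH and POLR2A.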

[12] = read-out: Insulin Like Growth Factor 1 (IGF1), IGF1 (gene 3479); assay: LTEA_HepaRG_IGF1: Life Technologies and Expression Analysis (LTEA) Assay for Insulin Like Growth Factor 1 (IGF1) using HepaRG (AID 2283506)
How it was run: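 Differentiated human HepaRG cells were dosed for 48 h in serum-free induction medium with 0.5% DMSO, eight half-log concentrations up to 100 uM, in duplicate. IGF1 mRNA was quantified by qRT-PCR normalized to ACTB, GAPDH, POLR2A; bidirectional fitting versus DMSO.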

[13] = read-out: Intercellular Adhesion Molecule 1 (ICAM1), ICAM1 (gene 3383); assay: LTEA_HepaRG_ICAM1: Life Technologies and Expression Analysis (LTEA) Assay for Intercellular Adhesion Molecule 1 (ICAM1) using HepaRG (AID 2283507)
How it was run: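 Differentiated HepaRG cells in serum-free induction medium were exposed in duplicate for 48 h to eight half-log concentrations up to 100 uM in 0.5% DMSO. Transcript levels were measured by qRT-PCR normalized to ACTB, GAPDH and POLR2A; bidirectional fits relative to DMSO.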

[14] = read-out: Insulin-like growth factor-binding protein 1 (IGFBP1), IGFBP1 (gene 3484); assay: LTEA_HepaRG_IGFBP1: Life Technologies and Expression Analysis (LTEA) Assay for Insulin-like growth factor-binding protein 1 (IGFBP1) using HepaRG (AID 2283508)
How it was run: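 Differentiated human HepaRG cells in serum-free induction medium were exposed in duplicate for 48 h to eight concentrations, top 100 uM with half-log dilutions, in 0.5% DMSO. Transcript levels came from qRT-PCR normalised to ACTB, GAPDH and POLR2A, fitted bidirectionally against DMSO.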

[15] = read-out: Interleukin 6 (IL6), IL6 (gene 3569); assay: LTEA_HepaRG_IL6: Life Technologies and Expression Analysis (LTEA) Assay for Interleukin 6 (IL6) using HepaRG (AID 2283509)
How it was run: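 Differentiated human HepaRG cells, plated 48 h then switched to serum-free induction medium, were exposed in duplicate for 48 h to eight half-log concentrations up to 100 uM in 0.5% DMSO. IL6 mRNA measured by qRT-PCR, normalized to ACTB/GAPDH/POLR2A.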

[16] = read-out: Interleukin 6 Receptor (IL6R), IL6R (gene 3570); assay: LTEA_HepaRG_IL6R: Life Technologies and Expression Analysis (LTEA) Assay for Interleukin 6 Receptor (IL6R) using HepaRG (AID 2283510)
How it was run: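 Differentiated human HepaRG cells, plated 48 h then switched to serum-free induction medium, were dosed in duplicate for 48 h at eight half-log concentrations up to 100 uM in 0.5% DMSO. IL6R mRNA quantified by qRT-PCR, normalized to ACTB/GAPDH/POLR2A; bidirectional fit versus DMSO.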

[17] = read-out: Potassium channel subfamily K member 1 (KCNK1), KCNK1 (gene 3775); assay: LTEA_HepaRG_KCNK1: Life Technologies and Expression Analysis (LTEA) Assay for Potassium channel subfamily K member 1 (KCNK1) using HepaRG (AID 2283511)
How it was run: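 Differentiated human HepaRG cells in serum-free induction medium were exposed in duplicate for 48 h to 8 half-log concentrations up to 100 uM in 0.5% DMSO. KCNK1 mRNA was measured by TaqMan qRT-PCR, normalized to ACTB, GAPDH and POLR2A, and fitted bidirectionally versus DMSO.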

[18] = read-out: Keratin 19 (KRT19), KRT19 (gene 3880); assay: LTEA_HepaRG_KRT19: Life Technologies and Expression Analysis (LTEA) Assay for Keratin 19 (KRT19) using HepaRG (AID 2283512)
How it was run: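 Differentiated human HepaRG cells, plated 48 h, were exposed in duplicate for 48 h in serum-free induction medium to eight half-log concentrations up to 100 uM in 0.5% DMSO. KRT19 mRNA was quantified by qRT-PCR, normalized to ACTB, GAPDH and POLR2A, and fitted bidirectionally versus DMSO.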

Measured: outcome

Chain of Hypoxia-inducible factor 1-alpha (Homo sapiens) (Q16665 whole entry, looked up): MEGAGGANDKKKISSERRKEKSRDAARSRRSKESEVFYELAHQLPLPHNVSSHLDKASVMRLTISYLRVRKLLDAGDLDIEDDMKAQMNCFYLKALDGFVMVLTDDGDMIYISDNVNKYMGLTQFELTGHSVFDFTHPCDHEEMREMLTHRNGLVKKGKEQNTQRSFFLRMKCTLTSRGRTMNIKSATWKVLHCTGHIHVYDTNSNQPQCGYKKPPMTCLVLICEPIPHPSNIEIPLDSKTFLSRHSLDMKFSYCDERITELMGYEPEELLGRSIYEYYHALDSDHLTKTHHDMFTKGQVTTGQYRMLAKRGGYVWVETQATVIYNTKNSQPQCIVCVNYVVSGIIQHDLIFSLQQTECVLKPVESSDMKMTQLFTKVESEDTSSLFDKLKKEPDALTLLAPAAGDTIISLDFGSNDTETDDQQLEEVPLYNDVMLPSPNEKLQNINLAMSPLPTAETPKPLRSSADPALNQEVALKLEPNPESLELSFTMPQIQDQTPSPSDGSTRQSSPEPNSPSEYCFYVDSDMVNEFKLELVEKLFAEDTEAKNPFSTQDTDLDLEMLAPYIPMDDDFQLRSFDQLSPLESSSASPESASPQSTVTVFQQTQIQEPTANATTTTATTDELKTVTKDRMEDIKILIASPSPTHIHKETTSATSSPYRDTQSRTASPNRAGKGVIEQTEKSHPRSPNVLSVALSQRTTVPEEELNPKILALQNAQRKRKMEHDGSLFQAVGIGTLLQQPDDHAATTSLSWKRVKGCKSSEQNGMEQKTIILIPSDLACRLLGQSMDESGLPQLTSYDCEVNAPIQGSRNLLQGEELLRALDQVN

CCCCCCC(C)OC(=O)COc1nc(F)c(Cl)c(N)c1Cl (stereo not given)
inactive: CYP3A5 (gene 1577) | [1] | [2] | [3] | [4] | [5] | [6] | [7] | [8] | [9] | [10] | [11] | HGF (gene 3082) | [12] | [13] | [14] | [15] | [16] | [17] | [18]

CC(C)CCCCCCc1ccc(O)cc1
inactive: CYP3A5 (gene 1577) | [1] | [2] | [3] | [4] | [5] | [6] | [7] | [8] | [9] | [10] | [11] | HGF (gene 3082) | [12] | [13] | [14] | [15] | [16] | [17] | [18]

CCSC(=O)N(CC(C)C)CC(C)C
inactive: CYP3A5 (gene 1577) | [1] | [2] | [3] | [4] | [5] | [6] | [7] | [8] | [9] | [10] | [11] | HGF (gene 3082) | [12] | [13] | [14] | [15] | [16] | [17] | [18]
